A short description of test [1]: qHTS assay to test for compound auto fluorescence at 535 nm (green) in HEK293 cells (AID 720680).
Test [2] can be described thus: qHTS assay to test for compound auto fluorescence at 460 nm (blue) in HEK293 cell free culture (AID 720681). Put shortly:
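Test compounds were pinned into cell-free culture medium (DMEM with 10% FBS) and fluorescence was read directly at Ex/Em 405/460 nm. Signals were expressed as fluorescence equivalents of triamterene, with DMSO vehicle as control.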

Test [3] can be described thus: qHTS assay to test for compound auto fluorescence at 535 nm (green) in HEK293 cell free culture (AID 720682). Put shortly: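 Fluorescein serves as the green reference fluorophore; each compound's intrinsic emission at 535 nm (excitation 485 nm) is reported as an equivalent amount of that dye, measured in serum-containing DMEM without cells.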
Test [4] is described as follows: qHTS assay to test for compound auto fluorescence at 590 nm (red) in HepG2 cell free culture (AID 720684). In a few lines: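 Ex 540 / Em 590 nm read of compound in cell-free MEM (10% FBS). Rose Bengal sodium reference.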
For orientation: In qHTS, concentration-response curves come from the screen itself.

Test [5] can be described thus: qHTS assay to test for compound auto fluorescence at 460 nm (blue) in HepG2 cell free culture (AID 720685). In a few lines:
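Cell-free plates of MEM plus 10% FBS received 23 nL compound or DMSO vehicle; blue-channel (405/460 nm) intensity scored against triamterene as reference fluorophore.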

Test [6] is described as follows: qHTS assay to test for compound auto fluorescence at 535 nm (green) in HepG2 cell free culture (AID 720686).
Test [7] can be described thus: qHTS assay to test for compound auto fluorescence at 460 nm (blue) in HepG2 cells (AID 720687). In a few lines: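 Cells (2,000/well in MEM with 10% FBS) attached overnight at 37 C, then were exposed to compound or DMSO for 1 hr at 37 C, 5% CO2. Fluorescence read at Ex/Em 405/460 nm, expressed as triamterene-equivalent signal.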
Test [8] addresses Glucocorticoid receptor (Homo sapiens) (UniProt P04150). Nature of the test: qHTS assay to identify small molecule agonists of the glucocorticoid receptor (GR) signaling pathway (AID 720691; active means well fitted activation curve with a large enough effect in the signal ratio in the repeat runs, not every such curve was filed as active; the % refers to the signal ratio). In a few lines: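 HeLa GR-bla reporter line; cells pre-incubated 4 h, compound in DMSO 18 h at 37 C; LiveBLAzer B/G FRET substrate 2 h RT; fluorescence intensity read-out.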
Test [9] can be described thus: qHTS assay to identify small molecule antagonists of the glucocorticoid receptor (GR) signaling pathway - cell viability counter screen (AID 720693). Further: nearly all actives have a fitted effect of over 55% in size.
A short description of test [10]: qHTS assay for identifying genotoxic compounds that show differential cytotoxicity against isogenic chicken DT40 cell lines with known DNA damage response pathways - wild type cell line (AID 743012). Further: nearly all actives have a fitted effect of over 60% in size. Further: potency means the concentration at half of the fitted maximal effect. In a few lines:
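CellTiter-Glo luminescence readout of viability in wild type DT40 cells after 40 h compound exposure at 37 C/5% CO2; 300 cells/well; reagent incubated 30 min at room temperature before reading.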

The nature of test [11]: qHTS assay for identifying genotoxic compounds that show differential cytotoxicity against isogenic chicken DT40 cell lines with known DNA damage response pathways - Rev3 mutant cell line (AID 743014). Further: nearly all actives have a fitted effect of over 55% in size. Further: potency means the concentration at half of the fitted maximal effect.
A short description of test [12]: qHTS assay for identifying genotoxic compounds that show differential cytotoxicity against isogenic chicken DT40 cell lines with known DNA damage response pathways - Rad54/Ku70 mutant cell line (AID 743015). Further: nearly all actives have a fitted effect of over 60% in size. Further: potency means the concentration at half of the fitted maximal effect.
Test [13] has as its target Androgen receptor (Homo sapiens) (UniProt P10275). Nature of the test: qHTS assay to identify small molecule agonists of the androgen receptor (AR) signaling pathway using the MDA cell line (AID 743040; further: nearly all actives have a fitted effect of over 20% in size). Put shortly:
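Cell-based luciferase reporter: MDA-kb2, MMTV promoter (AR + GR response elements). 16 h compound exposure at 37C; ONE-Glo, 30 min RT, luminescence.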

A short description of test [14]: qHTS assay to identify small molecule antagonists of the androgen receptor (AR) signaling pathway using the MDA cell line - cell viability counter screen (AID 743041; further: nearly all actives have a fitted effect of over 45% in size). In a few lines: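 In this qHTS counter assay, fluorescence intensity after CellTiter-Fluor addition indicated viability of MDA-kb2 AR-luc cells given compounds and R1881 for 16 h at 37C.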
Test [15] addresses Androgen receptor (Homo sapiens) (UniProt P10275). Nature of the test: qHTS assay to identify small molecule antagonists of the androgen receptor (AR) signaling pathway using the MDA cell line (AID 743042; further: nearly all actives have a fitted effect of over 55% in size). Put shortly: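 MDA-kb2 cells (human breast carcinoma, stably carrying an MMTV-luciferase reporter responsive to AR and GR) were plated at 3,000 cells/well and preincubated 5 hr at 37C, then given compound plus R1881 agonist for 16 h. ONE-Glo luminescence was read.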

In test [16] the target is Glucocorticoid receptor (Homo sapiens) (UniProt P04150). In words: qHTS assay to identify small molecule antagonists of the glucocorticoid receptor (GR) signaling pathway (AID 720692; active means well fitted inhibition curve with a large enough effect in the signal ratio in the repeat runs, not every such curve was filed as active; the % refers to the signal ratio). In a few lines: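 Read-out: beta-lactamase FRET substrate fluorescence, 2 h at room temperature, in HeLa cells stably carrying a GRE-driven bla reporter. Compounds were co-incubated with 5 nM dexamethasone agonist (final) for 18 h at 37 C.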

Test [17] is described as follows: qHTS assay to identify small molecule antagonists of the androgen receptor (AR) signaling pathway - cell viability counter screen (AID 743033; further: nearly all actives have a fitted effect of over 45% in size).
In test [18] the target is Androgen receptor (Homo sapiens) (UniProt P10275). In words: qHTS assay to identify small molecule agonists of the androgen receptor (AR) signaling pathway (AID 743036; active means well fitted activation curve with a large enough effect in the signal ratio in the repeat runs, with a control signal flat, not every such curve was filed as active; the % refers to the signal ratio). Put shortly: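 Fluorescence from a beta-lactamase FRET substrate served as read-out in AR-UAS-bla GripTite HEK293 cells. Cells were treated with DMSO-dissolved compounds for 16 h at 37C, then with LiveBLAzer B/G substrate for 2 h at room temperature.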

Test [19] is described as follows: qHTS assay to test for compound auto fluorescence at 590 nm (red) in HEK293 cell free culture (AID 720683). Put shortly: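 Tox21 10K library compounds were pinned into cell-free DMEM with 10% FBS and fluorescence was read at excitation 540 nm. Activity is expressed as Rose Bengal sodium equivalency.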
Test [20] concerns the target Androgen receptor (Homo sapiens) (UniProt P10275). Nature of the test: qHTS assay to identify small molecule antagonists of the androgen receptor (AR) signaling pathway (AID 743035; active means well fitted inhibition curve with a large enough effect in the signal ratio in the repeat runs, not every such curve was filed as active; the % refers to the signal ratio). Put shortly:
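AR-bla HEK293 reporter cells; 4 h settle at 37C/5% CO2; compound + R1881 agonist, 16 h at 37C; LiveBLAzer B/G FRET substrate 2 h RT; fluorescence intensity read. qHTS format.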

Values without a mark were called inactive. Inconclusive results are not listed. Calls of active or inactive are those of the source. Unless noted, the call rests on the fitted dose curve; in most records, active means well fitted curve in the direction sought with a large enough effect in the repeat runs; inconclusive means weak or mixed curves; inactive means no such curve, though single readings can be large; an effect the other way counts as inactive or inconclusive.

Chain of Androgen receptor (Homo sapiens) (P10275 whole entry, looked up): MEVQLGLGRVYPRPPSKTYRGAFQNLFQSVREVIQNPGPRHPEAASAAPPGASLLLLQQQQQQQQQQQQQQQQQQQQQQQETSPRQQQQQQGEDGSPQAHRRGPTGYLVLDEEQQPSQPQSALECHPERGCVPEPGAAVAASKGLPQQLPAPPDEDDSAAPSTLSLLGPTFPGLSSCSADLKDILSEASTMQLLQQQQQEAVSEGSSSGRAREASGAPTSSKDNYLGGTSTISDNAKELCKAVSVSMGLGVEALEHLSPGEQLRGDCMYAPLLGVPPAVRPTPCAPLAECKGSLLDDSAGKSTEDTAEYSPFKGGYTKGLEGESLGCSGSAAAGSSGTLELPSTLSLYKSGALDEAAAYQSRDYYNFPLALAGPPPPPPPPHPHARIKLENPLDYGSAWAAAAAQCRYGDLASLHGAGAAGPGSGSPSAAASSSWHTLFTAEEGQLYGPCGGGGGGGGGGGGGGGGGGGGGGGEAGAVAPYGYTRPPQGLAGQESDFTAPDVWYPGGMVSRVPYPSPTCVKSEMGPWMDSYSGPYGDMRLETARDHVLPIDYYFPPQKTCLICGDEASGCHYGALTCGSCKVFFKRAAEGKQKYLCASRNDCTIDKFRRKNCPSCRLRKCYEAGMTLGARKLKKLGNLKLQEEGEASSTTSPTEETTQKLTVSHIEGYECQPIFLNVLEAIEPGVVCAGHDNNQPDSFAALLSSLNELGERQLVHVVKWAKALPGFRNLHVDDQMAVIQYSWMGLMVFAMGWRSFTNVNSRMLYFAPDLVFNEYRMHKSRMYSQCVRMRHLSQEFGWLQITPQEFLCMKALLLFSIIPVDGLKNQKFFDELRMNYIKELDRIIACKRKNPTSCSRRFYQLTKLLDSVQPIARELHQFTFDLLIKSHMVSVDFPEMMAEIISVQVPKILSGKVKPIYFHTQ
Chain of Glucocorticoid receptor (Homo sapiens) (P04150 whole entry, looked up): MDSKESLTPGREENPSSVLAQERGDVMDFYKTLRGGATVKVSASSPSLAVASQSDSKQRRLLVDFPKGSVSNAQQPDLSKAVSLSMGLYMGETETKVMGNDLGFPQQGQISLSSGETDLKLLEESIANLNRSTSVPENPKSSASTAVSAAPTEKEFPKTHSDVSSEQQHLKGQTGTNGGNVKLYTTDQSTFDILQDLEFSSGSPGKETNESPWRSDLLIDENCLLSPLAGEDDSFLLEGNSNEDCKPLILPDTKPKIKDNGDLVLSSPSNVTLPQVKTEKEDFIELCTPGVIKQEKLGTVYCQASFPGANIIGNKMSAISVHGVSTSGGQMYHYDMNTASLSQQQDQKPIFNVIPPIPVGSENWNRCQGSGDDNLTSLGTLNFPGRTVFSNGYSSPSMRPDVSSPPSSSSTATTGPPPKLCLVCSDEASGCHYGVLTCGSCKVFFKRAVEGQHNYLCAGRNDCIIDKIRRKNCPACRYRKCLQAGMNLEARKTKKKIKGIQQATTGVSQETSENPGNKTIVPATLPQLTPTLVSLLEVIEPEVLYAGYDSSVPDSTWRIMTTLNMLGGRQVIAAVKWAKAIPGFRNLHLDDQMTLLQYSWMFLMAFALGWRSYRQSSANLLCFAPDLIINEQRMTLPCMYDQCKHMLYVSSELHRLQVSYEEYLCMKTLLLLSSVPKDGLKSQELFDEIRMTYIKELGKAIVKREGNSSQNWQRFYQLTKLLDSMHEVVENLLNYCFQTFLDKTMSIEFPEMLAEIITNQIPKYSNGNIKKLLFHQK

Turning to `CN1CCCN(C(c2ccccc2)c2ccc(Cl)cc2)CC1` (stereo not drawn), the result in [1], in [3], in test [4] and in test [6] was inactive. Moreover, the Potency entry in test [2], in test [5], in [7], in test [8], in test [9] and in test [13] was “inactive” each time. For the same molecule, the Potency result in test [14] and in [15] was “inactive” each time. The results for the Potency in test [10], in test [11] and in [12] were 9.44 µM (active), 11.9 µM (active) and 18.8 µM (active), respectively.

For `CC(C)(O)c1coc(S(=O)(=O)NC(=O)Nc2c3c(cc4c2CCC4)CCC3)c1`, the call in test [1], in [3], in [4] and in [6] was inactive. Besides, the Potency entry in test [2], in test [5], in test [7], in test [8], in test [16] and in test [9] was “inactive” in each case. The Potency result in [17] and in test [14] was “inactive” in each case.

As to `CC(=O)c1ccc[nH]1`, the outcome in test [1], in [3], in test [4], in test [6] and in test [18] was inactive. Besides, the Potency entry in test [2], in [5], in test [7], in test [8], in test [16] and in test [9] was “inactive” throughout. The Potency result in [10], in test [11], in test [12], in test [17], in test [13] and in test [14] was “inactive” throughout. The Potency entry in test [15] was “inactive”.

Regarding `O=C(c1ccccc1)c1ccc(O)cc1`, the result in [1], in [3], in test [19], in [4] and in test [6] was inactive. The Potency entry in [5], in [7], in test [8], in test [16], in [9] and in [17] was “inactive” in each case. The Potency result in test [13], in test [14] and in test [15] was “inactive” each time.

As to `CCCCCCC(O)CCOC(C)=O` (stereo not drawn), the result in [1], in [3], in test [19], in test [4] and in test [6] was inactive. Further, the Potency result in test [5], in test [7], in test [9], in test [10], in test [12] and in [17] was “inactive” each time. Besides, in test [14], the Potency result is “inactive”.

As for `CCCc1nc2c(C)cc(-c3nc4ccccc4n3C)cc2n1Cc1ccc(-c2ccccc2C(=O)O)cc1`, the molecule was called inactive in [1], in [3], in [19], in test [4] and in test [6]. The Potency result in test [5], in [7], in test [8], in test [9], in test [10] and in test [11] was “inactive” each time. For the same molecule, the Potency entry in test [12], in test [17] and in [14] was “inactive” in each case.

With `Nc1c(Cl)cc(Cl)cc1[N+](=O)[O-]`, the result in test [1], in test [3], in test [19], in [4] and in test [6] was inactive. Besides, the Potency entry in test [5], in test [7], in test [9], in [17], in test [20] and in test [13] was “inactive” each time. Further, the Potency result in test [14] and in test [15] was “inactive” throughout.

With `O=P(O)(O)Oc1ccccc1`, the call in test [1], in test [3], in test [19], in [4] and in test [6] was inactive. Besides, the Potency result in test [5], in test [7], in test [8], in [16], in test [9] and in test [10] was “inactive” throughout. Besides, the Potency result in [11], in [12], in test [17] and in test [14] was “inactive” each time.

Values taken from PubChem BioAssay (Tox21).
